Data published in paper PMC5540273 (PLoS ONE, 2017).

test system: MYLK2
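Further: kd values determined as follow-up on hits from a single-replicate KINOMEscan panel screen.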

| Structure (SMILES) | Kd |
| --- | --- |
| O=C(Nc1n[nH]c2nc(-c3nccs3)c(Br)cc12)C1CC1 [SB-742251] | 160 nM |
| O=C(Nc1n[nH]c2nc(-c3nccs3)c(Br)cc12)C1CCCC1 [SB-742609] | 130 nM |
| O=C(Nc1n[nH]c2cc(-c3cccc(F)c3F)ccc12)C1CC1 [SB-733894] | 92 nM |

test system: PDGFRA

| Structure (SMILES) | Kd |
| --- | --- |
| Cn1ccc2ncnc(Oc3ccc(NC(=O)Nc4ccccc4)cc3)c21 | 25 nM |
| CC(=O)Nc1nc2cnc(Nc3cc(NC(=O)c4cccc(CCC#N)c4)ccc3C)nc2s1 | > 10000 nM |
| Cc1cccc(-c2nc(-c3ccc(S(C)(=O)=O)cc3)sc2-c2ccnc(NCCc3ccccc3)c2)c1 | 550 nM |
| O=C(Nc1ccccc1)Nc1cccc(Oc2ccc3nccn3n2)c1 | 3.6 nM |

test system: PDGFRB

| Structure (SMILES) | Kd |
| --- | --- |
| Cc1ccc(NC(=O)Nc2cccc(Cl)c2)cc1-c1ccc(C(=O)Nc2ccncc2)cc1 [GSK1398468] | 50 nM |
| Cc1ccc(NC(=O)Nc2cc(C(C)(C)C)nn2-c2ccccc2)cc1 [GSK1014915] | 340 nM |
| Fc1cc(Cl)ccc1Nc1ccnc2cc(-c3ccc(CN4CCCCC4)o3)ccc12 [GW560116] | 210 nM |
| COC(=O)c1c(-c2ccccc2)c2cc(OC)ccc2c(=O)n1Cc1ccccc1 | 110 nM |
| Cn1ccc2ncnc(Oc3ccc(NC(=O)Nc4ccccc4)cc3)c21 | 16 nM |
| Cc1ccc(C(=O)Nc2ccc(Nc3ccnc4cc(-c5ccccn5)ccc34)cc2O)cc1.Cl [GW440146] | 480 nM |
| CC(=O)Nc1nc2cnc(Nc3cc(NC(=O)c4cccc(CCC#N)c4)ccc3C)nc2s1 | > 10000 nM |
| CC(C)(C)c1ccc(C(=O)Nc2cn3cc(-c4cccnc4)ccc3n2)cc1 | 220 nM |
| Fc1cc(Cl)ccc1Nc1ccnc2cc(I)ccc12 [GW551191] | 410 nM |
| Cc1cccc(-c2nc(-c3ccc(S(C)(=O)=O)cc3)sc2-c2ccnc(NCCc3ccccc3)c2)c1 | 68 nM |
| O=C(Nc1ccccc1)Nc1cccc(Oc2ccc3nccn3n2)c1 | 1 nM |
| COC(=O)c1c(-c2ccccc2)c2cc(C(=O)O)ccc2c(=O)n1Cc1ccccc1 | 75 nM |

test system: PDPK1

| Structure (SMILES) | Kd |
| --- | --- |
| Fc1cc(Cl)ccc1Nc1ccnc2cc(-c3ccc(CN4CCCCC4)o3)ccc12 [GW560116] | > 10000 nM |
| CCCc1ccc(S(=O)(=O)NC2CCN(c3ccnc(Nc4ccc(F)cc4)n3)C2)cc1 (stereo not shown) [GSK1379715] | > 10000 nM |
| CCn1c(-c2ccccn2)nc2cnccc21 [SB-736398] | > 10000 nM |
